Reference: PubChem BioAssay AID1733 (National Center for Advancing Translational Sciences (NCATS), 2009)
Results filed as inconclusive are left out. A number with no mark means an inactive call. Calls of active or inactive are those of the source. Calls come from the whole dose curve; as a rule, active = well fitted inhibition curve with a large enough effect; inconclusive = small, poorly fitted or top-dose-only effect; inactive = flat fitted curve, though single readings scatter.

biological target: Luciferin 4-monooxygenase (Photinus pyralis) (UniProt P08659); experiment: Counterscreen Assay for Enhancers of SMN2 Splice Variant Expression: Interaction with Luciferase Reporter; conditions: purified firefly luciferase, luminescence, 5 min; series mostly up to 51 µM
Sequence (P08659 whole entry, looked up, canonical isoform): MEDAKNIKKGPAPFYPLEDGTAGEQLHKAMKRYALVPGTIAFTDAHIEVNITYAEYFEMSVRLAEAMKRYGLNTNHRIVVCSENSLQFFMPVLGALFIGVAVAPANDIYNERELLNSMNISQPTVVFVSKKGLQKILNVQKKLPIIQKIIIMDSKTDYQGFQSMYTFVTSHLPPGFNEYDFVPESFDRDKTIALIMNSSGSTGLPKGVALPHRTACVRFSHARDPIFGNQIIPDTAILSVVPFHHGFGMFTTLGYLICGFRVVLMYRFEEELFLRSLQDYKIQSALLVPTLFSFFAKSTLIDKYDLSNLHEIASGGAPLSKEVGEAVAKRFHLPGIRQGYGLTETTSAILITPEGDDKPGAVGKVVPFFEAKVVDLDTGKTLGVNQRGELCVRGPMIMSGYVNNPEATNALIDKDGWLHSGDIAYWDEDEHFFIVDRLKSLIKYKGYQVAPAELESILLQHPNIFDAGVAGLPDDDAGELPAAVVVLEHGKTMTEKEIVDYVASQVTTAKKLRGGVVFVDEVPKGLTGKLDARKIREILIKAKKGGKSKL
Source text: NIH Chemical Genomics Center [NCGC] NIH Molecular Libraries Probe Production centers Network [MLPCN] MLPCN Grant: R03 MH084179-01 Assay Submitter (PI): Elliot Androphy NCGC Assay Overview: Spinal muscular atrophy (SMA) is caused by insufficient levels of the survival motor neuron protein SMN. The SMN locus on chromosome 5q13 contains two inverted copies of SMN called SMN1 and SMN2 which are 99% identical at the amino acid level. SMN1 is a fully functional protein and SMN2 skips exon 7 90% of the time. Skipping of exon 7 produces non-functional protein product. 10% of the SMN2 protein includes exon 7 and is fully functional. In the SMA disease state, mutations in the SMN1 locus are the cause of the disease state. Because only 10% of SMN2 is of the fully functional form, it is not sufficient to overcome the deficiency produced by the loss of the SMN1 product. A therapy that either increases the amount of SMN2 product made increases the inclusion of exon 7 has been proposed for the treatment of SMA. We have designed an assay to identify small molecules that can increase the amount of functional SMN2 product by appending a luciferase reporter gene after the native SMN2 gene, such that inclusion of exon 7 in the expressed product places the luciferase sequence in frame, thus generating functional luciferase enzyme. One potential source of false positives in the primary screening assay is stabilization of the reporter luciferase via direct binding. […]
NCGC Assay Protocol Summary: The primary screen utilizes a luciferase reporter gene assay, combining the promoter and splicing based cassettes in tandem with the major portion of the native SMN1 cDNA, and then transfected into HEK293 cells. […] Sequence, Parameter, Value, Description (1) Reagent, 2.5 uL, Enzyme in buffer (note A) (2) Compound, 23 nL, From stock solutions (3) Time, 5 minutes, Room temp (4) Reagent#2.5 ul, Luciferase detection reagent (note B) (5) Detector, 1 sec integrate, Luminescent read on Viewlux (note C) Sigma enzyme (1 mg) considered to be MW 61,000 diluted in 357 ul assay buffer to 50 uM stock. […]

SMILES | Potency | activity change, negative = inhibition
CC[C@]1(O)CC(O[C@@H]2CC(N(C)C)C(O)C(C)O2)c2c(cc3c(c2O)C(=O)c2c(O)cccc2C3=O)C1C(=O)OC (stereo partly drawn) | inactive | –
C[C@@H]1O[C@@H](O[C@H]2C[C@@H](O)[C@]3(CO)[C@H]4[C@H](O)C[C@]5(C)[C@@H](C6COC(=O)C6)CC[C@]5(O)[C@@H]4CC[C@]3(O)C2)[C@H](O)[C@H](O)[C@H]1O (stereo partly drawn) | – | 13.4% [at 48.7 pM]
O=C(C1CCN(c2nc3ccc(Br)cc3s2)CC1)N1CCC2(CC1)OCCO2 | 7.08 µM (active) | –
